PubChem BioAssay (Tox21)
“And” between values parts separate entries of the source, which are not always exact repeats. Identical values can stand only once. Records with an inconclusive call do not appear. The source made the active and inactive calls. Calls come from the whole dose curve; as a rule, active = well fitted cell-killing curve with a large enough effect in the repeat runs; inconclusive = weak or mixed curves, or effect the other way; inactive = no such curve, though single readings can be large or run the other way.

assay: qHTS assay to identify small molecule antagonists of the progesterone receptor (PR) signaling pathway - cell viability counter screen (AID 1346798); conditions: PR-UAS-bla HEK293T viability, CellTiter-Glo luminescence, 16 h; series mostly up to 92.4 µM; activity change, negative = cytotoxicity: at the top concentration; note: nearly all actives have a fitted effect of over 50% in size
Source text: National Center for Advancing Translational Sciences [NCATS]
NIH Chemical Genomics Center [NCGC]
U.S. Environmental Protection Agency [EPA]
National Institutes of Environmental Health Sciences [NIEHS]
National Toxicology Program [NTP]
U.S. Food and Drug Administration [FDA]
Progesterone receptor (PR), a nuclear hormone receptor, plays an important role in development, metabolic homeostasis and reproduction. It is activated by the steroid hormone progesterone. Endocrine disrupting chemicals (EDCs) and their interactions with steroid hormone receptors like PR causes disruption of normal endocrine function. To identify the compounds that inhibit PR signaling, a PR-UAS-bla GripTite cell line i.e. PR-UAS-bla HEK293T (Invitrogen, Carlsbad, CA, USA) containing a beta-lactamase reporter gene under the control of an UAS response element was used to screen Tox21 10K compound library. The cytotoxicity of the Tox21 compound library against the PR-bla cell line was tested in parallel by measuring the cell viability using CellTiter-Glo assay in the same wells.
Tox21 Assay Protocol Summary:
PR-UAS-bla HEK293T cells were dispensed at 3,000 cells/4 uL of assay medium containing 2% charcoal stripped FBS per well into black wall/clear-bottom 1536-well plates using a Multidrop Combi (ThermoFisher Scientific, Waltham, MA) dispenser. After the assay plates were incubated at a 37C and 5% CO2 for 4 hr, 23 nL of compounds dissolved in DMSO, positive controls or DMSO only was transferred to the assay plate by a Pintool station (Kalypsys, San Diego, CA), followed by addition of 1 uL of R5020 in assay medium using a Flying Reagent Dispenser (FRD, Aurora Discovery, San Diego, CA). The plates were incubated at 37C and 5% CO2 for 16 hr. Then 1 uL of LiveBLAzer B/G FRET substrate was added using a Flying Reagent Dispenser, the plates were incubated at room temperature for 2 hours, and fluorescence intensity was measured by an Envision plate reader (PerkinElmer, Shelton, CT). For cell viability readout that measures cytotoxicity, 4 uL/well of CellTiter-Glo reagent was added into the assay plates using a FRD. After 30 min incubation at room temperature, the luminescence intensity in the plates was measured using a ViewLux (PerkinElmer) plate reader.
% is set by controls: 0 for no effect and ±100 for the full control effect; potency is the fitted concentration of half-maximal effect.

Structure (SMILES) | activity change, negative = cytotoxicity | Potency
O=C(O)c1cc(O)c2ccccc2c1O | 10.5% (inactive) | –
CC(C)OC(=O)C(O)(CC(=O)O)CC(=O)O | 7.78% (inactive) | –
CN(C)c1ccc(C(=C2C=CC(=[N+](C)C)C=C2)c2ccc(N(C)C)cc2)cc1 | – | 24.2 µM (active) and 30.6 µM (active) and 21.1 µM (active)
C[C@H]1NCc2cc(-c3ccc4c(=O)c(C(=O)O)cn(C5CC5)c4c3OC(F)F)ccc21 | -2.19% [at 18.9 µM] (inactive) | –
Cc1ccc(C(=O)O)cc1 | -17.7% (inactive) | –
CCO[Si](OCC)(OCC)OCC | -0.729% (inactive) | –
Nc1cc(Cl)c(O)c(Cl)c1 | 21.5% (inactive) | –
NC(=S)NC(N)=S | -16.7% (inactive) | –
C=CC(=O)OCCOC(=O)C=C | -11.1% (inactive) | –
O=c1oc2cc(O)ccc2c2oc3cc(O)ccc3c12 | 7.56% (inactive) | –
[Cu+] | -11.9% (inactive) | –
CCCCCc1ccc(Cl)cc1 | -6.25% (inactive) | –
CCCCCCCCCCCCCC[N+](C)(C)C | – | 48.5 µM (active) and 33.5 µM (active)
C=CC(=O)Nc1cc2c(Nc3ccc(F)c(Cl)c3)ncnc2cc1OCCCN1CCOCC1 | -11.9% [at 42.5 µM] (inactive) | –
CCCCC/C=C\C/C=C\CCCCCCCC(=O)O | -14.5% (inactive) | –
Cc1c2ccccc2c(C)c2c1ccc1ccccc12 | – | 27 µM (active) and 30.6 µM (active)
CC[C@H](C)COC(=O)/C=C/c1ccc(N=Cc2ccc(OC)cc2)cc1 | 10.2% (inactive) | –
CN1CCN2c3ccccc3Cc3ccccc3C2C1 (stereo not given) | 2.39% [at 42.5 µM] (inactive) | –
COc1cc2nc(N3CCN(C(=O)c4ccco4)CC3)nc(N)c2cc1OC | -16.5% [at 18.9 µM] (inactive) | –
CCC(COC(=O)CCS)(COC(=O)CCS)COC(=O)CCS | -2.78% (inactive) | –

Structure (SMILES) | activity change, negative = cytotoxicity | Potency
O=C(O)CCN(C1(C(=O)NO)CCCC1)S(=O)(=O)c1ccc(Oc2ccc(F)cc2)cc1 | 5.54% (inactive) | –
CCC(C)[O-].CCC(C)[O-].CCOC(=O)/C=C(/C)[O-].[Al+3] | -7.99% (inactive) | –
Oc1cc(Cl)cc(Cl)c1Cl | 24% (inactive) | –
CCC(CC)(CC(=O)Nc1cccc(/C=C/c2nc(C3CCC3)cs2)c1)C(=O)O | 8.23% [at 42.5 µM] (inactive) | –
CN(C)CCN1CCN(c2cccc(Cl)c2)C1=O | -19.7% [at 42.5 µM] (inactive) | –
C#Cc1ccc(-c2ccccc2F)cc1 | 1.91% [at 42.5 µM] (inactive) | –
CNc1ccc([N+](=O)[O-])cc1 | 27.7% (inactive) | –
CC(C)Cn1cnc2c(N)nc3ccccc3c21 | 10.2% [at 18.9 µM] (inactive) | –
O=c1[nH]c(=O)n([C@H]2C[C@H](O)[C@@H](CO)O2)cc1F | -1.54% [at 42.5 µM] (inactive) | –
CCN(CC)C(=O)c1cc(S(=O)(=O)Cc2ccccc2)c(N2CCC(c3ccccc3)CC2)cc1N(CC)CCN(C)C | – | 19.1 µM (active)
CCCCC(CC)CN1CN(CC(CC)CCCC)CC(C)(N)C1 (stereo not given) | -25.1% [at 42.5 µM] (inactive) | –
CC(C)CCCCCOC(=O)CCS | 8.59% (inactive) | –
O=S(=O)(O)c1ccc(Nc2nc(Nc3ccc(/C=C/c4ccc(Nc5nc(Nc6ccc(S(=O)(=O)O)cc6)nc(N(CCO)CCO)n5)cc4S(=O)(=O)O)c(S(=O)(=O)O)c3)nc(N(CCO)CCO)n2)cc1 | 12.5% [at 42.5 µM] (inactive) | –
O=S(=O)(O)c1ccccc1/C=C/c1ccc(-c2ccc(/C=C/c3ccccc3S(=O)(=O)O)cc2)cc1 | 0.0819% (inactive) | –
C/C=C/C=C/COC(=O)C(C)C | 4.67% (inactive) | –
COc1cccc(OC)c1C(=O)O | -2.19% (inactive) | –
OCC(F)(F)F | -6.46% (inactive) | –
OC1CCC(C2CCCCC2)CC1 (stereo not given) | -2.19% (inactive) | –
O=C(Oc1ccccc1)Oc1ccccc1 | 21.7% (inactive) | –
c1cnccn1 | 5.83% (inactive) | –
